# Reference: PubChem BioAssay
# Where “and” joins values, the source holds several entries; their conditions need not be identical. Equal entries are not always repeated. Calls of active or inactive are those of the source. Rule as the data show it, unless noted: active = inhibition above about 80%; inactive = the rest.
# How the values were obtained:
# [1] = UWB1.289 ovarian carcinoma cell growth inhibition, synergistic combos for chromothripsis tumors, BGB or cisplatin combos (AID 1671456); settings: UWB1.289 ovarian carcinoma cells, stronger effect = higher value;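 also: cells exposed to compound for four days; 0% = vehicle DMSO and 100% = killing by high DMSO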
# [2] = LFS_MB_2R medulloblastoma cell growth inhibition, synergistic combos for chromothripsis tumors, cisplatin combos (AID 1671457); settings: LFS_MB_2R medulloblastoma cells, stronger effect = higher value;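 also: cells exposed to compound for four days before readout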
# [3] = MDA-MB-436 breast carcinoma cell growth inhibition, synergistic combos for chromothripsis tumors, BGB or cisplatin combos (AID 1671458; call rule not given here;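 also: cells exposed for 96 hours; 0% = vehicle DMSO and 100% = killing by high DMSO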); settings: MDA-MB-436 breast carcinoma growth inhibition, drug combinations, stronger effect = higher value
# [4] = UWB1.289_BRCA1 ovarian cancer growth, cell-based, BGB or cisplatin combinations (AID 1671459); settings: UWB1.289 BRCA1 ovarian carcinoma, drug combinations, stronger effect = higher value
# [5] = human astrocyte viability loss, single and combined drugs, cytotoxicity control for chromothriptic childhood tumor combination screen, cell-based, BGB or cisplatin IC20 combos (AID 1671460); settings: Human astrocytes, drug combinations, stronger effect = higher value;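 also: cells exposed to compounds for 96 hours before viability readout; 0% = vehicle and 100% = killing control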
# [6] = growth inhibition of BT084 medulloblastoma cells, cell-based, ICGC_MB145, cisplatin and BGB IC40 combos (AID 1671461); settings: drug combinations, stronger effect = higher value;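 also: cells exposed to drugs for 96 hours; 0% = vehicle DMSO and 100% = high DMSO full killing control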
# [7] = growth inhibition of RCMB18 medulloblastoma cells, cell-based, cisplatin and BGB IC40 combos (AID 1671462); settings: stronger effect = higher value;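 also: cells exposed to compound for four days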
# [8] = growth inhibition of CRL1545 osteosarcoma cells, cell-based, cisplatin and BGB IC20 combos (AID 1671464); settings: stronger effect = higher value;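 also: cells exposed to compound for 96 hours before readout; 0% = vehicle DMSO and 100% = high DMSO killing control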
# [9] = tested on: F380Y; assay: modulators of BK channel variants, profiling panel, selectivity assay, cell-based, U2OS BacMam, thallium flux, beta subunits (AID 1259406;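 active = thallium flux through the channel raised or lowered by more than 3 SD from vehicle-only wells, actives on both sides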;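 also: initial slope of Thallos dye fluorescence rise after thallium is added; log ratio against the mean of 0.3% DMSO vehicle wells on the same plate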); settings: at 30 µM
# [10] = tested on: F380Y/beta1; assay: as above; settings: at 30 µM
# [11] = measured here: inhibition with BGB combination, at 0.05 µM
# [12] = measured here: inhibition with cisplatin combination, at 0.05 µM
# [13] = measured here: combination with cisplatin, at 0.5 µM
# [14] = measured here: combination with cisplatin, at 5 µM
# [15] = measured here: BGB combination, at 0.5 µM
# [16] = measured here: BGB combination, at 5 µM
# [17] = measured here: cisplatin combination, at 0.5 µM
# [18] = measured here: cisplatin combination, at 5 µM
# [19] = BGB combination, concentration series, at 5 µM
# [20] = cisplatin combination, concentration series, at 5 µM
# [21] = measured here: combo with BGB IC20, at 0.5 µM
# [22] = measured here: combo with cisplatin IC20, at 0.5 µM
# [23] = cisplatin combination, at 0.5 µM
# [24] = measured here: BGB IC40 combination 0.05 uM, at 0.05 µM
# [25] = measured here: BGB IC40 combination, at 0.05 µM
# [26] = measured here: with BGB IC20 combination, at 0.5 µM
# [27] = measured here: with cisplatin IC20 combination, at 0.5 µM
compound,measurement,setting,value
CCn1cc(C(=O)O)c(=O)c2cc(F)c(N3CCNC(C)C3)c(F)c21 (stereo unspecified),inhibition,[1]; at 0.5 µM,-5.87% (inactive) and 3.27% (inactive)
same,inhibition,[1]; [11],-15.8% and -6.81%
same,inhibition,[1]; [12],-31.3% and -16.8%
same,inhibition,[2]; at 0.5 µM,-11.7% (inactive) and -17.4% (inactive)
same,inhibition,[2]; [13],-16.5% and -22.2%
same,inhibition,[2]; [14],-74.9% and -58.2%
same,inhibition,[3]; at 0.5 µM,-41.7% (inactive) and -18.1% (inactive)
same,inhibition,[3]; [15],-27.8% and -13.8%
same,inhibition,[3]; [16],-28.2% and -9.38%
same,inhibition,[3]; [17],-66.9% and -25.1%
same,inhibition,[3]; [18],-19.8% and -29.7%
same,inhibition,[4]; [19],-32.2% and -2.47%
same,inhibition,[4]; at 0.5 µM,-9.31% (inactive) and 2.01% (inactive)
same,inhibition,[4]; [20],-6.73% and 11.3%
same,inhibition,[5]; at 0.5 µM,-10.6% (inactive) and 4.2% (inactive)
same,inhibition,[5]; [21],-11.6% and -0.829%
same,inhibition,[5]; [22],-24.3% and -1.68%
same,inhibition,[6]; at 0.5 µM,-29.5% (inactive) and -34.2% (inactive)
same,inhibition,[6]; [23],-4.32% and -19.8%
same,inhibition,"[6]; cisplatin combination, at 5 µM",-10.2% and -20.4%
same,inhibition,[6]; [24],-19.8% and -12.4%
same,inhibition,"[6]; single agent, at 5 µM",-14.7% and -12.9%
same,inhibition,[7]; at 0.5 µM,-20.2% (inactive) and -5.16% (inactive)
same,inhibition,"[7]; cisplatin combo, at 5 µM",-24.3% and 18.4%
same,inhibition,[7]; [25],-16.8% and -25.7%
same,inhibition,[7]; [13],-27.2% and 7.44%
same,inhibition,"[7]; single agent, at 5 µM",-21.5% and -4.86%
same,inhibition,[8]; at 0.5 µM,-53.2% (inactive) and 15% (inactive)
same,inhibition,[8]; [26],-48% and 1.95%
same,inhibition,[8]; [27],-59.3% and 19.8%
same,inhibition,"[8]; single agent, at 0.05 µM",-84.2% and 11.3%
same,inhibition,"[8]; single agent, at 5 µM",-56% and 4.55%
Cn1nnc2c(C(N)=O)ncn2c1=O,inhibition,[1]; at 0.5 µM,10.5% (inactive) and 0.13% (inactive)
same,inhibition,[1]; [11],4.75% and -18.9%
same,inhibition,[1]; [12],25.6% and -6.43%
same,inhibition,[2]; at 0.5 µM,7.22% (inactive) and -24.1% (inactive)
same,inhibition,[2]; [13],1.03% and -18.7%
same,inhibition,[2]; [14],8.16% and -14%
same,inhibition,[3]; at 0.5 µM,6.91% (inactive) and -16.3% (inactive)
same,inhibition,[3]; [15],12.9% and -14.6%
same,inhibition,[3]; [16],4.06% and -13.6%
same,inhibition,[3]; [17],2.96% and -35.2%
same,inhibition,[3]; [18],1.26% and -29.8%
same,inhibition,[4]; [19],6.41% and 2.63%
same,inhibition,[4]; at 0.5 µM,6.2% (inactive) and -1.71% (inactive)
same,inhibition,[4]; [20],-10.8% and 7.27%
same,inhibition,[5]; at 0.5 µM,14.2% (inactive) and -4.55% (inactive)
same,inhibition,[5]; [21],6.32% and -9.95%
same,inhibition,[5]; [22],16.8% and -6.6%
same,inhibition,[6]; at 0.5 µM,-1.52% (inactive) and -18.4% (inactive)
same,inhibition,[6]; [23],-21% and -7.48%
same,inhibition,"[6]; cisplatin combination, at 5 µM",1.38% and -35.6%
same,inhibition,[6]; [24],-9.43% and 0.326%
same,inhibition,"[6]; single agent, at 5 µM",8.38% and -21.4%
same,inhibition,[7]; at 0.5 µM,-3.58% (inactive) and -13.6% (inactive)
same,inhibition,"[7]; cisplatin combo, at 5 µM",-29.7% and 13.3%
same,inhibition,[7]; [25],7.57% and -3.63%
same,inhibition,[7]; [13],-5.87% and -11.2%
same,inhibition,"[7]; single agent, at 5 µM",-2.81% and -25.8%
same,inhibition,[8]; at 0.5 µM,-15.1% (inactive) and -33.6% (inactive)
same,inhibition,[8]; [26],-16.2% and -3.96%
same,inhibition,[8]; [27],-16.4% and -48.4%
same,inhibition,"[8]; single agent, at 0.05 µM",-25.4% and 17.1%
same,inhibition,"[8]; single agent, at 5 µM",-10.6% and 18.5%
same,log fold change Tl+ flux,[9],-0.0478 (inactive)
same,log fold change Tl+ flux,[10],-0.022 (inactive)
